Reference: PubChem BioAssay (NCI)
Compounds without any hit were thinned out: in the full panel of roughly 83,000, 20% have a hit.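 Each cell line was grown in a 96-well plate and treated with one concentration of compound for 48 hours. Values below 10 were considered active.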 A number with no mark means an inactive call. The source made the active and inactive calls.

What follows are compounds tested on IGROV1 ovarian (assay: NCI-60 one-dose screen, 48 h (100 = growth as untreated, 0 = no growth, -100 = all killed)). Conditions: 10 µM unless noted.

SMILES | growth
COC(=O)[C@]12CC[C@@H](C)[C@H](C)[C@@H]1C1=CC[C@@H]3[C@@]4(C)C[C@@H](OC(C)=O)[C@H](O)[C@@](C)(COC(C)=O)[C@@H]4[C@H](O)C[C@@]3(C)[C@]1(C)CC2 | -61.3% (active)
N#Cc1c(-c2ccco2)nc2c(c(-c3ccccc3)nn2-c2ccccc2)c1-c1ccc(O)cc1 | 84.2%
CC(=O)c1c(C)[nH]c(-c2nc3ccc(N4CCN(C)CC4)cc3[nH]2)c1-c1ccc2c(c1)OCCO2 | 23%
COc1ccc(C(=O)c2ccc(C)cc2)c(OC)c1OC | 71.6%
C[C@H]1OC(=O)/C=C/[C@@H](O)[C@@H](O)CCCCCCCC[C@@H]1O | 103%
COc1ccccc1-n1cnc(N)c1C(=O)c1cc(OC)c(OC)c(OC)c1 | 45.5%
COc1ccc(/C=C(\C#N)c2cc3ccccc3n2S(C)(=O)=O)cc1 | 74%
Cc1cccc2c1NC(=O)[C@@]21[C@H](C(=O)c2ccccc2)[C@]2(C(=O)Nc3ccccc32)[C@H]2CCCN21 | 43% [100 µM]
N=c1ccc2nc3c(cc(N)c4ccccc43)oc-2c1 | -29.4% (active)
COc1cccc(-c2nn(-c3ccccc3)cc2-c2ccnc(NCCCNS(=O)(=O)c3ccc(Br)cc3)c2)c1 | 47.6%
Cc1ccc(-c2nn(Cc3cn(-c4cc(C)nc5ccccc45)nn3)c3ncnc(N)c23)cc1 | 15.5%
COc1ccc2c(c1)c1nc3cc(C)c(C)cc3nc1n2CCN(C)C | -7.58% (active)
CC(=O)n1c(/C(C#N)=C/c2ccc(N(C)C)cc2)cc2ccccc21 | 40.3%
C[C@H]1[C@H]2C3=CC[C@@H]4[C@@]5(C)C/C(=C/c6ccco6)C(=O)C(C)(C)[C@@H]5CC[C@@]4(C)[C@]3(C)CC[C@@]2(C(=O)N2CCOCC2)CC[C@@H]1C | 56.5%
Fc1ccc(Nc2ccc3c(OCCCN4CCOCC4)cccc3n2)cc1F | 82.4%
COc1cccc(-c2nn(-c3ccccc3)cc2-c2ccnc(NCCNS(=O)(=O)c3ccc(C(F)(F)F)cc3)c2)c1 | 28%
Cn1cnc2c1c(=O)n(CCC(=O)Nc1ccc(F)cc1)c(=O)n2C | 107%
COCCNC1=C(Cl)C(=O)c2ccccc2C1=O | 126%
CCCCn1c(-c2ccc(O)cc2)cn2c3c(=O)[nH]c(=O)n(C)c3nc12 | 72.9%
Cc1ccc(N(CC(=O)Nc2ccc(S(=O)(=O)NC3CCN(C)CC3)cc2)S(=O)(=O)c2ccc(Cl)cc2)cc1 | 85.7%

SMILES | growth
CC(=O)OC[C@]12CC[C@@H](/C(C)=N/O)[C@@H]1[C@H]1CC[C@@H]3[C@@]4(C)CCCNC(C)(C)[C@@H]4CC[C@@]3(C)[C@]1(C)CC2 | 88.9%
Clc1ccc(Cn2cc(-c3nc4ccc(Br)nc4n3Cc3ccc(Cl)cc3)c3cccnc32)cc1 | 77.3%
CN1CCN(CCOc2ccc(-c3cnc4c(-c5cccc(F)c5)cnn4c3)cc2)CC1 | 63.8%
CN1CCN(c2nc(-c3csc(-c4cccs4)n3)cc3ccccc23)CC1 | 23.1%
CCN(CC)CCCCCCNc1ccnc2cc(Cl)ccc12 | 124%
CCCCCCCC(=O)SCC/C=C/[C@@H]1CC(=O)NCc2cccc(n2)CN(Cc2ccc(Cl)cc2)CC(=O)N[C@@H](C(C)C)C(=O)O1 | 10.9%
c1cc(N2CCCC2)c2nc(-c3[nH]ncc3Nc3ncnc4[nH]ccc34)[nH]c2c1 | -17.9% (active)
COc1ccc(C2=NN(c3nc(-c4ccc(OC)cc4)c(C#N)c(=O)n3C)C(=O)CC2)cc1 | 96.3%
Cc1ccc(S(=O)(=O)Nc2ccc(-c3cc(-c4cccc(F)c4)c(C#N)c(N)n3)cc2)cc1 | -66.3% (active)
CC(C)(C)c1ccc(OCCCCCCCN2CCNCC2)cc1 | 52%
COC(=O)CNc1nc(N(C)O)nc(N(C)O)n1 | 48%
COc1cc2ncnc(Nc3ccc(Oc4ccnc(C)c4)c(C)c3)c2cc1NC(=O)CC1CCSS1 (centres undefined) | 20.6%
C=C(C)[C@@H]1CC[C@]2(C)[C@H](CC[C@@H]3[C@H]4[C@H]5OC[C@@]4(CCC5(C)C)CC[C@]32C)[C@@]1(C)CCCN | 54.3%
c1ccc(-c2nc(Nc3ccc(-c4nc5ccccc5[nH]4)cc3)nc(N3CCOCC3)n2)cc1 | -38.1% (active)
CCOC(=O)C1OC1(c1ccccc1)c1ccccc1 (centres undefined) | 99.6%
CCN1CCN(C(=O)[C@@]2(C)CC[C@]3(C)CC[C@]4(C)C(=CC(=O)[C@@H]5[C@@]6(C)CC[C@H](OCCC#N)C(C)(C)[C@@H]6CC[C@]54C)[C@@H]3C2)CC1 | 95.5%
O=S(=O)(NCCNc1cc(-c2cn(-c3ccccc3)nc2-c2cccc(O)c2)ccn1)c1cccc(F)c1 | 43.5%
N#CC1=C(N)Oc2ccc3ccccc3c2C1c1ccccc1 (centres undefined) | 25.5%
COc1ccc(-c2cc(=O)oc3ccc(Cl)cc23)cc1F | 43.1%
